PubChem BioAssay AID1259398 (Fisher Drug Discovery Resource Center, 2018)
Values joined by “and” are separate entries in the source; they are usually repeats but may differ in a detail not shown here. Identical values can stand only once. About 230 (0.079%) of roughly 290,000 compounds were called active. No stated cut-off is given here; in the data, active means inhibition above about 40%; inactive means the rest. What follows is part of a selection rich in actives, with near analogues and random picks from the rest.

The compounds below were run against Cyclic GMP-AMP synthase (Homo sapiens) (UniProt Q8N884) (assay: Primary biochemical luminescence assay for human cyclic GMP-AMP synthase inhibitors (AID 1259398;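 further: 0% = vehicle reaction and 100% = reaction without DNA for no activity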)). Details: recombinant h-cGAS, ATP depletion, Kinase-Glo luminescence; at 12.5 µM; active compounds read high.
Sequence of Cyclic GMP-AMP synthase (Homo sapiens) (Q8N884 whole entry, looked up): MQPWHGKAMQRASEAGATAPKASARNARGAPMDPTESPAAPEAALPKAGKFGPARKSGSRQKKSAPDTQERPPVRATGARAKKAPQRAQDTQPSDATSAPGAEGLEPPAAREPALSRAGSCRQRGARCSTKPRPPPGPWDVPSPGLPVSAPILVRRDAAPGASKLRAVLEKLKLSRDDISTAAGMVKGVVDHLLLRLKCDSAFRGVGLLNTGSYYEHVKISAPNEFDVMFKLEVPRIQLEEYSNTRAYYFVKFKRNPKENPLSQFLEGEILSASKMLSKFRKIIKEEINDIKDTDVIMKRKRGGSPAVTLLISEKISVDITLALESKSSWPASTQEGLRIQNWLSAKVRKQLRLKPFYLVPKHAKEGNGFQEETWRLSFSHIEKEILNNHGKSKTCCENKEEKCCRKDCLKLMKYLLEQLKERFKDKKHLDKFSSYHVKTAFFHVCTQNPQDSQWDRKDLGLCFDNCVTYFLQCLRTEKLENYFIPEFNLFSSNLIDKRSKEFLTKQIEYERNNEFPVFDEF
`CC(C)(CCl)C(=O)N1CCN(c2ncnc3c2nnn3-c2cccc(F)c2)CC1` was tested, and the inhibition was -5.18% (inactive). In the case of `CC(=O)CC1(O)C(=O)Nc2ccc(I)cc21` (stereo unspecified), the inhibition is reported as 2.23% (inactive). With `CCOC(=O)C1(C)CCCN1C(=O)c1cc(C)on1` (stereo unspecified) the inhibition was -5.23% (inactive). In the case of `CCN1C(=O)N(Cc2cccc(OC)c2)C(=O)C12CCN(Cc1cn[nH]c1-c1ccc(F)cc1)CC2`, the inhibition is reported as 11% (inactive). For `Cc1ccc(CN(CCc2c[nH]c3ccccc23)C(=O)CN(C(=O)c2ccc([N+](=O)[O-])cc2)C(C)C)cc1`, the inhibition was -6.46% (inactive). With `Cc1cccc(C2SCC(=O)N2CC(=O)NCc2ccncc2)c1` (stereo unspecified) the inhibition was -4.08% (inactive). In the case of `CC(NCc1ccccc1Cn1cccn1)C(=O)NC1CCCC1` (stereo unspecified), the inhibition is reported as -4.67% (inactive). `CCOc1ccc(N2CCN(C(=O)CCc3ccccc3)C(C)C2=O)cc1` (stereo unspecified) was tested, and the inhibition was -2.37% (inactive). With `Cc1nn(C)c2ncc(C(=O)NCCn3cnnc3C(C)C)cc12` the inhibition was 1.28% (inactive). `O=C(CCCOc1cccc(Cl)c1Cl)N1CCN(C2CCOC2)CC1` (stereo unspecified) was tested, and the inhibition was -4.45% (inactive). With `NS(=O)(=O)c1ccc(CNc2ccc3ncc(-c4ccc(Oc5ccccc5)cc4)n3n2)cc1` the inhibition was -8.75% (inactive). With `CN(C)c1ccc(N2CC(=O)C(c3nc(-c4cccc(Cl)c4)cs3)C2=N)cc1` (stereo unspecified) the inhibition was 148% (active). In the case of `CC1(C(=O)NCc2cccs2)CCN1Cc1ccc2c(c1)OCCO2` (stereo unspecified), the inhibition is reported as -11% (inactive). With `CC1CCc2c(sc(NC(=O)c3cccs3)c2C(=O)Nc2ccc(Cl)cc2)C1` (stereo unspecified) the inhibition was -14.3% (inactive). With `Cc1ccc(S(=O)(=O)N2CCCC2c2nc3ccccc3[nH]2)c(C)c1` (stereo unspecified) the inhibition was -4.68% (inactive). `Cc1cc(Nc2ccc3c(n2)C(=O)N(CC(=O)NCCCn2ccnc2)C3)n(C)n1` was tested, and the inhibition was -11.5% (inactive). With `COCCCN(CC(=O)N(Cc1ccc2c(c1)OCO2)Cc1cccs1)C(=O)C1C[C@H]1c1ccccc1` (stereo partly specified) the inhibition was -8.64% (inactive). In the case of `Cc1noc(C)c1S(=O)(=O)N1CCCC1c1ccccn1` (stereo unspecified), the inhibition is reported as -4.73% (inactive). For `CN(Cc1nc2ccccc2n1C)C(=O)[C@H]1CCCO1`, the inhibition was -5.26% (inactive). For `Cc1cc(=O)n(-c2ccc(S(=O)(=O)O)cc2C)[nH]1`, the inhibition was -8.43% (inactive). With `Cc1nn(C)c(C)c1CN(C(=O)C1CC(=O)N(CC(C)C)C1)C1CC1` (stereo unspecified) the inhibition was -3.8% (inactive). For `O=C(CCNC(=O)C1CC2(CCNCC2)CN1)Nc1nccs1` (stereo unspecified), the inhibition was -7.06% (inactive). For `COCc1c(Br)c(C)nc(OCC(=O)N/N=C\c2cc(I)c(OCc3ccccc3Cl)c(OC)c2)c1C#N`, the inhibition was -3.7% (inactive). For `CC(Nc1nc2c(c(=O)[nH]c(=O)n2C)n1Cc1ccccc1)c1ccccc1` (stereo unspecified), the inhibition was 2.23% (inactive). With `CC(=O)N(c1ccccc1)C1C=C(Nc2ccccc2)C(=O)C1` (stereo unspecified) the inhibition was -10.4% (inactive). In the case of `CCOC(=O)c1ccc(NC(=O)Cn2c(-c3nnc(C(C)C)o3)cc3ccccc32)cc1`, the inhibition is reported as -1.71% (inactive). For `Cc1cc(NC(=O)Cc2cccs2)n(-c2nc(-c3cccs3)cs2)n1`, the inhibition was -2.04% (inactive). With `CN(CCCOc1ccccc1Cl)C(=O)C1(N)CC1` the inhibition was -6.84% (inactive). `N#CC(=C1NS(=O)(=O)c2ccccc21)c1nc2ccccc2n1Cc1ccccc1` was tested, and the inhibition was -6.01% (inactive). `COc1cccc(-c2nn(Cc3ccccc3)c(=O)c3nc(C)sc23)c1` was tested, and the inhibition was -0.0493% (inactive). With `Cc1c(C(=O)N2CCc3[nH]nc(-c4ccccc4)c3C2)[nH]c2c(F)cccc12` the inhibition was -6.74% (inactive). In the case of `O=C(O)c1cc(-c2ccco2)nn1-c1ccccc1Cl`, the inhibition is reported as -7.88% (inactive). For `Cc1ccc(/C=C/C(=O)N(C)C(C)c2cccc(S(N)(=O)=O)c2)o1` (stereo unspecified), the inhibition was -0.284% (inactive). For `O=C(O)C=Cc1ccc(Br)s1`, the inhibition was -0.785% (inactive). With `CCn1nc(C(=O)O)c2c1CCC(N(C)CCn1ccnc1C)C2` (stereo unspecified) the inhibition was -7.94% (inactive). `CC(=O)Nc1ccccc1N1C(=O)c2ccc(-c3nc4ccccc4c(=O)o3)cc2C1=O` was tested, and the inhibition was 0.929% (inactive). `N#Cc1ccsc1NC(=O)c1cc(Cl)c2c(c1)OCO2` was tested, and the inhibition was 0.691% (inactive). For `O=C(c1cc(-c2ccccc2F)on1)N1CCc2ccc(O)cc2C1`, the inhibition was -0.786% (inactive). `O=C(c1cnc(-c2ccncc2)nc1)N1CCOC(CCCc2ccccc2)C1` (stereo unspecified) was tested, and the inhibition was -8.45% (inactive). In the case of `N#CC1C(=N)SC(=N)C(C#N)C1c1cccc(O)c1` (stereo unspecified), the inhibition is reported as 65.3% (active). For `COCC(=O)Nc1ccccc1C(=O)N1CC(C)CC(C)C1` (stereo unspecified), the inhibition was -11.9% (inactive). For `COc1cc(S(=O)(=O)Nc2c(F)cccc2F)cc(C(=O)O)c1OC`, the inhibition was 9.01% (inactive). For `CC1(C)C(c2ccc(Cl)cc2)=[N+]([O-])C(C)(C)C(c2ccc(Cl)cc2)=[N+]1[O-]`, the inhibition was -4.69% (inactive). `COCCNC(=O)c1ccc(CSc2nnc(Cc3ccccc3)n2-c2ccc(OC)cc2)cc1` was tested, and the inhibition was 5.06% (inactive). For `Cn1cc(CN2CCN(c3ccc(Cl)cn3)CC2)c(-c2ccc3c(c2)OCCO3)n1`, the inhibition was -7.9% (inactive). In the case of `N#Cc1cccc(NC(=O)CN(Cc2ccco2)Cc2cccs2)c1`, the inhibition is reported as -0.473% (inactive). For `C=CC(=O)Nc1ccc2ncnc(Nc3ccc(OCc4cccc(F)c4)c(Cl)c3)c2c1`, the inhibition was 43.2% (active). With `CC(=O)CC1C(CC(=O)O)C1(C)C` (stereo unspecified) the inhibition was -5.25% (inactive). For `CC(C)C(=O)N1CCC1(C)C(=O)Nc1ccccn1` (stereo unspecified), the inhibition was -6.44% (inactive). In the case of `Cc1cc(C)n(CC(=O)N2CC[C@@H]3CN(S(C)(=O)=O)[C@@H]3C2)n1`, the inhibition is reported as 66.4% (active). In the case of `COc1cc(CN(C)C(=O)c2cc(N3CCN(c4cccc(C(F)(F)F)c4)CC3)nc3ccccc23)cc(OC)c1OC`, the inhibition is reported as -6.59% (inactive). `CC(=O)Nc1ccccc1OS(=O)(=O)c1ccc(Br)cc1` was tested, and the inhibition was 0.158% (inactive) and 5.4% (inactive). In the case of `O=C(C=Cc1ccc(Br)o1)NC1CCCCCC1`, the inhibition is reported as -5.99% (inactive). For `O=C(c1cc(Cl)c2nc3ccccn3c(=O)c2c1)c1cc(F)ccc1O`, the inhibition was -5.02% (inactive). In the case of `CCc1cnc(COc2ccc(OC3CCCCNC3=O)cc2)o1` (stereo unspecified), the inhibition is reported as -10.1% (inactive). In the case of `CCCCCN(CC(=O)N(CCCC)Cc1cccn1Cc1ccc(Br)cc1)C(=O)c1ccc2c(c1)OCO2`, the inhibition is reported as -1.37% (inactive).
